Rows were chosen to be rich in hits. Some 6% of all compounds tested hit in one or more screens of this group.
Tau fibril ThT – blocks human tau fibril formation measured by thioflavin T; P10636; recombinant tau K18 P301L, heparin-induced fibrillization, ThT fluorescence; 270,000 tested, 2.1% active; Potency, µM (series often up to 57.4 µM), for the others: at the highest dose activity, negative = inhibition, most hits filed as inhibitors; note: nearly all actives have a fitted effect of over 55% in size
Target sequence (P10636 561-689 P618L limits assumed): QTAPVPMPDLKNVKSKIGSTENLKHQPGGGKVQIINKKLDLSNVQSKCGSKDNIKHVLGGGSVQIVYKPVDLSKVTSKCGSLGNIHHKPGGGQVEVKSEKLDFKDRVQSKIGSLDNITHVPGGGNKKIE
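K18 P301L tau (15 uM + 0.24 uM Alexa 594-tagged), heparin 20 uM, NaOAc pH 7, 6 h 37 C; ThT 30 uM, 1 h RT, ex 450/em 510 nm.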
PLK1 PBD inh – blocks phosphopeptide binding to human PLK1 polo-box domain | Plk1 PBD binding of FITC phosphopeptide, fluorescence polarization | Potency, µM, without a hit: max response, negative = inhibition, most hits filed as inhibitors | 360,000 tested, 2.8% active; note: series mostly up to about 57 µM; nearly all actives have a fitted effect of over 65% in size
Target sequence (P53350 whole entry, looked up, the tested form may be a part): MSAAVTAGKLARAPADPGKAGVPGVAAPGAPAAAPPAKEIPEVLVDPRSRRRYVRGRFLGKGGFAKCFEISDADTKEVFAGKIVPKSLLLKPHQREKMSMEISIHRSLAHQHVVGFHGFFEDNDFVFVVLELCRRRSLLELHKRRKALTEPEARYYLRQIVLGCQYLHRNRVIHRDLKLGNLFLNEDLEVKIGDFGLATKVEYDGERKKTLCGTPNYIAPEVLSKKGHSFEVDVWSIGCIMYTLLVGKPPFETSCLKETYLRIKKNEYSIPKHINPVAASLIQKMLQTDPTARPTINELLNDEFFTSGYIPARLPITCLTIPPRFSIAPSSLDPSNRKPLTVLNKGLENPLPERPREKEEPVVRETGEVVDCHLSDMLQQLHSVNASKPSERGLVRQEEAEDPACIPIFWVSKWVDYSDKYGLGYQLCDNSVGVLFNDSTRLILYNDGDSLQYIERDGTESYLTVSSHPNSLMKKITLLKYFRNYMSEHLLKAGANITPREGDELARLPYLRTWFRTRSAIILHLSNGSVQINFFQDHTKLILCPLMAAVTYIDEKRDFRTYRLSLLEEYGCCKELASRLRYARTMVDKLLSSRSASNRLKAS
Tau fluor cs – counter-screen for tau fibril formation inhibitors. 280,000 tested, 0.93% active. Potency, µM (series often up to 57.7 µM), without a hit: at the highest dose activity change, negative = decrease. tau K18 P301L (four-repeat tau fragment) Alexa594 fluorescence, heparin fibrillization; note: nearly all actives have a fitted effect of over 55% in size
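Human K18 P301L tau (15 uM unlabeled plus 0.24 uM Alexa 594-labeled, final) in 100 mM sodium acetate pH 7 was mixed with compound and 20 uM heparin and incubated 6 hr at 37 C.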
Sfp inh – blocks B. subtilis Sfp PPTase activity; 310,000 tested, 3.5% active; Potency, µM, without a hit: largest response in the series, negative = inhibition, usual class: inhibitors; Biochemical Sfp PPTase activity, qHTS; Q9F4F7;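 note: the enzyme is Sfp with the accession as filed and its product quenches rhodamine fluorescence; 0% = enzyme reaction without inhibitor and -100% = no enzyme wells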
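Fluorescence-quenching assay: 15 nM Sfp-PPTase preincubated 15 min at room temperature with compound, then 5 uM rhodamine-CoA and 12.5 uM BHQ-2-labelled YbbR peptide added. Fluorescence (ex 525/em 598 nm) read at start and after 30 min; difference gives rate.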
VDR inhibitor – vitamin D3 receptor (human) inhibition. P11473. VDR-SRC2-3 peptide fluorescence polarization, 2 h. Potency, µM, inactives show max response, negative = inhibition, usual class: inhibitors. 400,000 tested, 0.93% active
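FP read-out; VDR + SRC2-3 coactivator peptide; 23 nl compound by pintool; 2 h RT incubation; reagents held at 4 deg C, protected from light.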
Tau FP inhib – tau fibrillization inhibition (FP); Potency, µM (doses to about 57.7 µM), for the others: top-dose activity, negative = inhibition, usual class: inhibitors; P10636; 280,000 tested, 0.39% active; K18 P301L tau heparin fibrillization, Alexa594 FP, 6 h; note: nearly all actives have a fitted effect of over 55% in size
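K18 P301L tau (15 uM unlabeled/0.24 uM Alexa 594-labeled, final) + compound + heparin 20 uM final; 100 mM NaOAc pH 7; 6 hr 37 C; ThT 30 uM final added, 1 hr RT; FP ex 555/em 632 nm.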
* marks the source's active call; other numbers are inactive results; ? = inconclusive; nt = no result given; ! = a repeat was not active; [ ] = another dose, or the depositor's remark. Calls come from the whole dose curve; as a rule, active = well fitted curve in the direction sought with a large enough effect; inconclusive = small, poorly fitted or top-dose-only effect, or another doubt; inactive = no such curve, though single readings can be large; an effect the other way counts as inactive or inconclusive. Unless noted, % is set by controls: 0 for no effect and ±100 for the full control effect; potency is the fitted concentration of half-maximal effect.

SMILES	Tau fibril ThT	PLK1 PBD inh	Tau fluor cs	Sfp inh	VDR inhibitor	Tau FP inhib
O=C1C=C(Nc2ccccc2O)c2ccccc2C1=O	?	-12%	?	?	8%	-11%
COc1cc2[nH]c(C(=O)NN)c(N)c2cc1OC	16µM*	nt	22µM*[quencher]	10%	nt	?
O=C1NC2(CCCC2)C(=O)N1CC(=O)N(Cc1ccccc1)c1ccccc1	nt	-13%	nt	nt	-8%	nt
Brc1ccc(-c2csc(NNC3=NCCCCC3)n2)cc1	?	?	?	50µM*	?	-6%
COc1ccc(OC)c(NC(=O)C2CCCN(S(=O)(=O)c3cccc4nsnc34)C2)c1 (stereo not drawn)	-7%	3.4µM*!	-10%	-7%	-20%	3%
O=C(Nc1ccc(Cl)cc1F)c1cnc2sc(N3CCOCC3)nn2c1=O	4%	nt	-4%	nt	6%	4%
CCCNC(=O)c1ccc(C2SCC(=O)N2Cc2ccccc2)cc1 (stereo not drawn)	3%	-1%	2%	-22%	-1%	-6%
CC1=NN(c2ccccc2)C(=O)/C1=C/c1cccs1	?	17µM*	-15%	-20%	79µM*	-5%
FC(F)(F)c1cc(NC(=S)NC(c2ccccc2)c2ccccc2)cc(C(F)(F)F)c1	4%	nt	-23%	29%	-21%	?
Cc1ccc(Nc2c(-c3ccc(N4CCOCC4)cc3)nc3cccc(C)n23)cc1	?	nt	?	nt	-9%	7%
COc1ccc(CCNC(=O)Cc2c(C)c3cc4c(C)coc4c(C)c3oc2=O)cc1	-15%	nt	-17%	nt	13%	?
O=c1[nH]c2ccc(Cl)cc2c(O)c1Cc1ccccc1	?	-8%	?	50µM*	19%	-10%
COc1ccc(OCC(=O)N/N=C2\CCCCc3ccccc32)cc1	-6%	11µM*	5%	4%	-26%	-1%
c1ccc(-c2noc(CN3CCN(c4cnccn4)CC3)n2)cc1	-4%	13µM*	-1%	1%	-10%	-7%
Cc1cc(Cl)ccc1OC(C)C(=O)Nc1ccc(S(=O)(=O)Nc2cnc3ccccc3n2)cc1 (stereo not drawn)	?	21µM*	-16%	7%	-63%	-4%
COC(=O)c1nn(-c2ccc(OC)cc2)c(=O)cc1NN	14µM*	-6%	-14%	5%	-7%	?
COc1ccc(/C=C2\SC(=S)N(C(Cc3ccccc3)C(=O)O)C2=O)cc1 (stereo not drawn)	?	27µM*	-7%	-42%	-17%	-11%
S=C(Nc1ccc(Oc2ccccc2)cc1)N1CCN(c2ccccn2)CC1	?	24µM*	?	?	-12%	-5%
CCCN(c1ccccc1F)S(=O)(=O)c1cc(-c2cc(C)no2)ccc1C	-9%	nt	-29%	nt	1%	-9%
Cc1cc(/C=N/Nc2ccc([N+](=O)[O-])cn2)c(C)n1-c1ccc(C(=O)O)cc1	4.5µM*	-14%	?	56µM*	-21%	?
COC(=O)n1c(SC)nc2ccccc21	7%	27µM*	3%	-11%	-6%	-6%
O=C1CCCC2=C1C1O[C@](CCCCN3C(=O)c4ccccc4C3=O)(Cc3ccccc31)O2	nt	nt	nt	-2%	nt	nt
CCCN1C(C(=O)c2ccccc2)=C(OC(=O)C(C)(C)C)c2ccccc2S1(=O)=O	-13%	nt	-16%	nt	10%	3%
C=CCSc1nc2c(c(=O)[nH]c(=O)n2C)n1Cc1ccc(C)cc1	-2%	21µM*	0%	-15%	-15%	3%
O=C1/C(=C/c2c[nH]c3ccccc23)CCC/C1=C\c1c[nH]c2ccccc12	?	18%	7.9µM*[quencher]	50µM*	-4%	8%
SMILES	Tau fibril ThT	PLK1 PBD inh	Tau fluor cs	Sfp inh	VDR inhibitor	Tau FP inhib
Nc1ncc(S(=O)(=O)NCc2ccc(Cl)cc2)cn1	0%	nt	-2%	nt	14%	7%
COC(=O)c1ccc2nc(-c3ccco3)c(Cc3cccc(Cl)c3)n2c1	nt	-29%	nt	nt	nt	nt
COc1ccc(-n2c(=S)[nH]c3[nH]ncc3c2=O)cc1	-4%	-10%	0%	50µM*	-3%	-2%
Cc1ccc(NC(=S)c2nc3ccccc3s2)cc1	?	-15%	-22%	14%	4%	-4%
COC(=O)c1c(C)[nH]c(C(=O)COC(=O)CCc2ccc(OC)c(OC)c2)c1C	nt	-3%	nt	nt	nt	nt
CCOC(=O)C1CCCN(C(=O)Cn2nc(C)n3c(cc4c(OC)cccc43)c2=O)C1 (stereo not drawn)	-1%	27µM*	-7%	12%	-22%	1%
Cc1ccc(-c2nn(CC(=O)NCc3ccccc3)c3c2cnc2ccc(F)cc23)cc1C	-9%	nt	-3%	nt	11%	-9%
CCOc1ccc(N2CC(C(=O)Nc3nnc(CC)s3)CC2=O)cc1 (stereo not drawn)	nt	-28%	nt	56µM*	-3%	nt
O=C(/C=C/c1ccco1)NC(=S)Nc1cccc([N+](=O)[O-])c1	1%	-24%	0%	32µM*	-14%	10%
CCc1cccc(N(C(=O)c2csnn2)C(C(=O)NC(C)(C)C)c2ccncc2)c1 (stereo not drawn)	4%	27µM*	3%	-2%	9%	1%
COc1cccc(C(=O)Nc2sc3c(c2C#N)CCN(C(C)=O)C3)c1	?	24µM*	-11%	40µM*	79µM*	-8%
O=C(CNC(=O)Cc1ccccc1)N=Nc1c(O)[nH]c2ccccc12	nt	-13%	nt	15%	6%	nt
CN(C)c1ccc(C=C2C=Cc3ccccc32)cc1	nt	4%	nt	nt	15%	nt
OC(CNCC(c1ccc(Cl)cc1Cl)c1c[nH]c2ccccc12)c1ccccc1 (stereo not drawn)	?	-3%	?	50µM*	2%	-9%
COc1ccc(-c2cc(C(=O)Nc3nc4c(C)cccc4s3)c3ccccc3n2)cc1OC	-5%	-9%	-24%	-8%	3%	-22%
CNNC(=S)NC1CC2CC1C1C=CCC21 (stereo not drawn)	-14%	5%	-11%	-16%	-20%	5%
COC(=O)c1ccccc1NC(=O)Nc1cccs1	?	0%	-15%	40µM*	-11%	-11%
O=C(NCc1nnc(SCC(=O)N2CCN(c3ccccc3)CC2)o1)c1c(F)cccc1F	nt	-4%	nt	5%	-1%	nt
CN(C)c1ccc(N=Cc2nc(-c3ccccc3)oc2OC(=O)c2ccccc2)cc1	?	2%	-4%	5%	-4%	-8%
CC(C)(C)c1nc(S(=O)(=O)c2ccc(Cl)cc2)c(N2CCOCC2)o1	?	-14%	-15%	-4%	-28%	?
COc1ccc(C(=O)c2ccccc2C(=O)c2ccccc2)cc1	nt	4%	nt	nt	-9%	nt
CCOc1ccccc1N1CC(C(=O)N2CCc3ccccc3C2)CC1=O (stereo not drawn)	-13%	3.4µM*	-9%	15%	?	-11%

From PubChem
